The values that follow come from PubChem BioAssay AID574 (The Scripps Research Institute Molecular Screening Center, 2007).

Molecules are shown by their SMILES. The campaign covered roughly 65,000 compounds. About 450 (0.69%) were called active. This excerpt belongs to a sample that is enriched for actives. A number with no mark means an inactive call.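 How the source made its calls: active means activation above a set limit, the screen-wide mean activation plus 3 SD (cut at about 8.5% in these data); inactive means the rest.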

The target of this assay is 5-hydroxytryptamine receptor 1E (Homo sapiens) (UniProt P28566). The experiment in a line: 5-HT1E receptor agonists, primary screen, cell-based, HTS (AID 574).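 Further: 100% = positive control agonist at 1 µM giving full maximal response.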 The settings on record: CHO 5-HT1E Ga15 NFAT-bla reporter, FRET; at 6 µM; stronger effect = higher value; 0% DMSO wells, 100% control agonist wells.
Chain of 5-hydroxytryptamine receptor 1E (Homo sapiens) (P28566 whole entry, looked up): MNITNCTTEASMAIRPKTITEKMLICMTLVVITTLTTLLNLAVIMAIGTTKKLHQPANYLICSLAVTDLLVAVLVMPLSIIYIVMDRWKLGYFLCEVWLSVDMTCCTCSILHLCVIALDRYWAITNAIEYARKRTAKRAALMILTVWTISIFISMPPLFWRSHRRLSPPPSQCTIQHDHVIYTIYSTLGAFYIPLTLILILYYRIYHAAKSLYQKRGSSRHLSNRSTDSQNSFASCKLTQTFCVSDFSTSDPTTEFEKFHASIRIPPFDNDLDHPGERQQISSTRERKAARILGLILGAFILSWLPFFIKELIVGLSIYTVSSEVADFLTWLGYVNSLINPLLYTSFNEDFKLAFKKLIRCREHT
Take `Cc1cc(=O)[nH]c(SCC(N)=O)c1C#N`: the activation is 0.8%.

For `Cc1ccc(CCn2c3c(c4ccccc42)CN(C)CC3)cn1`, the activation is 0.2%.

As for `CSc1nc2ccc(S(=O)(=O)N3CCc4ccccc43)cc2s1`, the activation is 0.9%.

Consider `CCCOc1ccc(/C(O)=C2/C(=O)C(=O)N(CCN(C)C)C2c2ccc(OC)c(OC)c2)cc1` (configuration not stated), for which the activation was -0.3%.

In the case of `O=C(Nc1ccccc1)N(Cc1cccnc1)Cc1ccco1`, the activation is 10.7% (active).

Turning to `COCCCN1C(=O)c2ccc(C(=O)Nc3ccc(OC)cc3OC)cc2C1=O`, the activation was -0.6%.

On to `O=C(c1cccc(C(=O)N2CCN(c3ccc(F)cc3)CC2)c1)N1CCN(c2ccc(F)cc2)CC1`, for which the activation is 0.7%.

For the molecule `Cc1ccc(C(=O)NCCNS(=O)(=O)c2ccccc2)cc1`, the activation is -1.7%.

As to `O=C(Nc1ccc(Oc2ccccc2)cc1)c1ccco1`, the activation was 0.3%.

As for `CCOC(=O)c1sc(NC(=O)CCN2CCOCC2)c(C(=O)OCC)c1C`, the activation is -0.8%.

In the case of `CCSc1nc(=S)n(CC)c(C)c1C(C)=O`, the activation is -0.3%.

Regarding `CC1(C)C/C(=C(/C#N)C(N)=O)CCO1`, the activation is -0.1%.

Consider `Cc1nc(NCCN)c(C#N)c2c1COC(C)(C)C2`, for which the activation is -0.4%.

For the molecule `C=CCC(NCCCO)c1cccc(OC)c1OC` (configuration not stated), the activation was 10.3% (active).

`N#Cc1nc(Cc2cccc3ccccc23)oc1NCc1ccc2c(c1)OCO2`: the activation is 10.4% (active).

In the case of `CCC(C)Sc1nc2c(c(=O)[nH]c(=O)n2C)n1CC(O)COc1cccc2ccccc12` (configuration not stated), the activation is 1.1%.

Turning to `O=C(Nc1ccccc1)Nc1ccccc1C(=O)NCc1ccco1`, the activation is -0.6%.

For `O=C(CN1CCN(CC(=O)Nc2ccc3c(c2)OCO3)CC1)Nc1ccc(F)cc1`, the activation is -0.7%.

Regarding `CC1CN(c2cc(=O)n(Cc3ccc(F)cc3)c(=O)[nH]2)CC(C)O1` (configuration not stated), the activation was 0.8%.

In the case of `O=C(Cn1cc2c(n1)CCCCC2)NCCN1CCOCC1`, the activation is 9.7% (active).

Consider `CN(C)CCCn1c(N)c(C#N)c2nc(C#N)c(C#N)nc21`, for which the activation is 3.5%.

`CCc1ccc(Nc2ncc3c(n2)CC(c2ccco2)CC3=O)cc1` (configuration not stated): the activation was -0.5%.

`COC(=O)C(C)C1Sc2ccccc2NC1=O` (configuration not stated): the activation is 0.6%.

Take `Cc1cc(=O)n2nc(N3CCCC(C(=O)N4CCN(C)CC4)C3)sc2n1` (configuration not stated): the activation is 0%.

`CCOC(=O)N1CCN(C(=O)c2cnc3n(c2=O)CCS3)CC1`: the activation was 4.1%.

As for `Cc1c(CN2CCC(C)CC2)c(=O)n(-c2ccccc2)n1C`, the activation is -0.1%.

Turning to `COc1cccc(OC)c1C(=O)Nc1nnc(C(C)C)s1`, the activation was -0.1%.
